YopH PTP inh – YopH tyrosine phosphatase inhibitors, primary screen, biochemical, fluorescence Ex485/Em525; YopH tyrosine phosphatase [Yersinia enterocolitica]; inhibition, % (concentration not given with the values); 140,000 compounds, 0.16% hits; AID 898, 2007; in the data active means inhibition above about 50%
RmlCD inh 1536 – M. tuberculosis RmlC/RmlD coupled enzyme inhibitors, primary screen, biochemical, compound mixtures, 384-well, from 1536-well plates; dTDP-4-dehydrorhamnose reductase (Mycobacterium tuberculosis (strain ATCC 25618 / H37Rv)) …; 160,000 compounds, 0.03% hits; AID 1533, 2009; inhibition, % at 3.6 µM; RmlC+RmlD coupled enzyme assay, percent inhibition; primary screen in compound mixtures; in the data active means inhibition mostly above about 34%, no sharp cut-off
Target sequence (P9WH09 whole entry, looked up): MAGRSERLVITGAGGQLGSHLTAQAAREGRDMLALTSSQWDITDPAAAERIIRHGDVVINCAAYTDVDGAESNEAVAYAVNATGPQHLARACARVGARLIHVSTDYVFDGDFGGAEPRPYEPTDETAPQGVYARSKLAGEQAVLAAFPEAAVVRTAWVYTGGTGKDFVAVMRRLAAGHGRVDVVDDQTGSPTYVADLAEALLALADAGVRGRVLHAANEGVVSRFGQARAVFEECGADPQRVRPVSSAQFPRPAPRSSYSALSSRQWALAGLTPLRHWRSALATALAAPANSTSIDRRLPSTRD
Target sequence (P9WH11 whole entry, looked up): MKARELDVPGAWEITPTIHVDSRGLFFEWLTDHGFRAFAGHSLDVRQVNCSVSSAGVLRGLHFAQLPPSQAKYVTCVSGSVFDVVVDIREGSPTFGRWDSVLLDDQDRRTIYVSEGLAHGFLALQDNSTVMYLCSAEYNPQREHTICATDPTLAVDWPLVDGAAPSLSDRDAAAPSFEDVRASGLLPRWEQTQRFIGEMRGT
* hit, by the source's call; · = no result given. Only a selection was taken, and hits are over-represented in it overall.

SMILES	YopH PTP inh	RmlCD inh 1536
C/C(CC(=O)Nc1ccc(Cl)cc1Cl)=N\NC(=O)c1cnccn1	·	11.8
c1ccc(-c2cn3c(n2)SCC3)cc1	-15.4	·
COc1ccc(-n2ccnc2SCC(=O)NO)cc1	·	17.1
O=C1c2cccnc2C(=O)N1Cc1ccccc1	-40.9	2.1
COc1ccccc1-c1c(C)nn2c(N3CCCCCC3)cc(C)nc12	81.3*	2.1
COCCCNC(=O)CC(NS(=O)(=O)c1ccc(F)cc1)c1ccc(OC)cc1 (stereo not drawn)	68.2*	-7.9
Cc1oc2ccccc2c1-c1cn2c(n1)SCC2	55.4*	·
Cc1cc(C)n(CC(=O)N2c3ccccc3Sc3ccccc32)n1	-6.0	·
CCOC(=O)c1nc(C)n(-c2ccc([N+](=O)[O-])cc2)n1	·	-7.4
N#Cc1cn(Cc2ccccc2)c2ccccc12	0.0	2.9
O=S1(=O)CCN(OCc2ccc(Cl)cc2)CC1	·	3.3
Cc1cc(NC(=O)CCSc2ccc(Cl)cc2)no1	·	9.7
CC(C)(C)c1cc(OC(=O)c2ccccc2F)ccc1O	·	-0.3
COc1ccc(CN2C(=O)c3ccccc3C(/C=N/OCc3ccc(Cl)cc3)C2=O)cc1 (stereo not drawn)	-6.2	6.6
O=C1CC(c2ccccc2)c2cc(O)ccc2O1 (stereo not drawn)	70.0*	·
Cc1ccc(-c2cc(C(=O)Nc3cc(C)ccc3C)[nH]n2)c(O)c1	-21.0	·
CC1=C(C(=O)OCC(C)C)C2(O)C(=O)c3ccccc3C2(O)N1 (stereo not drawn)	68.7*	·
O=C1CC(c2cccs2)Cc2nc(NC(=O)C3CC3)ncc21 (stereo not drawn)	·	11.2
O=C(NC1CCCC1)C1CCCN1S(=O)(=O)c1cccc2cccnc12 (stereo not drawn)	-38.1	7.5
CCCn1c(=N)c(C(=O)NCC2CCCO2)cc2c(=O)n3cccc(C)c3nc21 (stereo not drawn)	-44.3	108.9*
CC(O)CNc1nc2ccccc2n1CC(=O)N1CCN(Cc2ccccc2)CC1 (stereo not drawn)	·	5.2
CSc1ncc(OCc2ccccc2)c(=O)[nH]1	·	0.1
O=C1Cc2ccccc2C(=O)N1Cc1ccccc1	82.5*	12.3
Cc1ccc(S(=O)(=O)NC(CC(C)C)C(=O)Oc2ccc3c4c(c(=O)oc3c2)CCC4)cc1 (stereo not drawn)	-18.9	7.0
CCc1ccc(C2CC(=O)N3CN(c4ccccc4)CSC3=C2C#N)cc1 (stereo not drawn)	-21.1	6.9
SMILES	YopH PTP inh	RmlCD inh 1536
C=CCc1cccc2cc(C(=O)Nc3ccc(F)cc3)c(=O)oc12	-42.8	·
O=C(CN1CCN(Cc2ccccc2)CC1)N1CCCc2c1c(=O)oc1ccc(O)cc21	18.0	9.6
CC(C)N(C(=O)COc1ccc(Br)cc1Cl)C(C)C	52.4*	30.3
Cc1noc(NS(=O)(=O)c2ccc(NC(=O)COc3ccc(Cl)cc3Cl)cc2)c1C	-30.9	12.2
CC(=O)c1ccc(NC(=O)c2cc(Cl)sc2Cl)cc1	-24.5	8.1
Cc1ccccc1-n1cc(CNC(=O)CCc2nnc(CCc3ccccc3)o2)cn1	·	-2.2
CN(C)/C=N/NC(=O)c1ccccc1	·	-11.0
O=c1c2c(nc3nc(NCc4cccc(Cl)c4)[nH]n13)CCC2	·	-15.4
CCC(C)n1c(NC(=O)c2ccccc2)c(C#N)c2nc3ccccc3nc21 (stereo not drawn)	14.1	·
O=C1CCC(=O)N1CC(=O)N1c2ccccc2Sc2ccccc21	53.5*	8.6
Cn1c(SCC2CCCO2)nnc1-c1cccc([N+](=O)[O-])c1 (stereo not drawn)	·	68.2
N#CC(C#N)=c1ccc2c(c1)NC1(CCCCC1)N=2	91.8*	·
COc1ccc(N=CC2=C(Nc3ccc(OC)cc3)c3c(C)nn(-c4ccccn4)c3CC2)cc1	50.9*	·
COc1ccc(C2CC(=O)N3CN(c4ccc(C)c(Cl)c4)CSC3=C2C#N)cc1OC (stereo not drawn)	-36.5	7.0
CCCCNC(=O)Nc1ncn[nH]1	·	11.7
Cc1csc(N2CCc3ccccc32)n1	53.8*	-8.8
COc1ccc(C(=O)COC(=O)CN2C(=O)C3C4C=CC(C5CC45)C3C2=O)cc1 (stereo not drawn)	-20.7	·
COc1ccc(C2CN=NC2C(=O)c2ccccc2)cc1 (stereo not drawn)	·	-2.6
Cc1cccn2c(=O)c3cc(C(=O)NC(C)C)c(=N)n(Cc4ccncc4)c3nc12	-34.2	6.4
O=C1C(Nc2cccc(O)c2)=C(N2CCCCC2)C(=O)c2ccccc21	80.7*	0.8
Cc1cccc(-n2cc(C(=O)O)c(=O)cc2C)c1	·	-14.7
CCCCn1c(NC(=O)c2ccccc2)c(C#N)c2nc3ccccc3nc21	59.7*	·
CCOC(=O)c1nc(C)n(-c2ccc(Cl)cc2)n1	51.9*	9.1
CC(C)(C)c1cc(OC(=O)c2ccncc2)ccc1O	56.8*	·
C#CCn1c(=O)cc(C)c2ccccc21	·	2.8
SMILES	YopH PTP inh	RmlCD inh 1536
CC(OC(=O)CCCCCN=C1NS(=O)(=O)c2ccccc21)C(=O)Nc1cc(Cl)cc(Cl)c1 (stereo not drawn)	-6.8	-9.4
CCNC(=O)c1cc2c(=O)n3cccc(C)c3nc2n(Cc2ccc(C)cc2)c1=N	-30.5	56.5*
Cn1c(=O)n(C)c2cc(NS(=O)(=O)c3cccs3)ccc21	·	1.8
O=C1CC(c2ccc(F)cc2)Sc2nc(C34CC5CC(CC(C5)C3)C4)nn21 (stereo not drawn)	-4.0	9.4
Cn1c(N)c(C(=O)Nc2ccc(-c3ccccc3)cc2)sc1=S	·	14.9
C=CCn1c(SCC(=O)c2c(N)n(CCC)c(=O)n(C)c2=O)nnc1-c1ccncc1	·	-2.5
O=C(NN=c1c(=O)c2ccccc2c1=O)c1ccccc1	68.3*	2.4
CC(=O)[C@@H]1[C@@H]2C(=O)N(C3CCCCC3)C(=O)[C@@H]2C2c3ccccc3C=CN21 (stereo partly drawn)	6.4	2.5
COc1ccccc1-c1c(C)nn2c(N3CCN(c4ccccc4OC)CC3)cc(C)nc12	1.6	12.3
COc1ccccc1C1CC(=O)NC(C)=C1C(=O)OCC(C)C (stereo not drawn)	-20.6	·
Nc1cccc2nsnc12	·	17.7
COc1ccc(N2CSC3=C(C#N)C(c4cc(OC)c(OC)cc4OC)CC(=O)N3C2)c(OC)c1 (stereo not drawn)	41.6	·
Cc1ccc(C(=O)N(Nc2nc3ccccc3s2)C(=O)c2ccc(C)cc2)cc1	-2.5	·
O=C(c1ccc(Cl)cc1)[C@@H]1[C@@H]2C(=O)N(c3ccc(Cl)cc3)C(=O)[C@@H]2C2c3ccccc3C=NN21 (stereo partly drawn)	-13.8	4.3
C=CCc1cccc2cc(C(=O)Nc3ccc(S(=O)(=O)Nc4nnc(CC)s4)cc3)c(=O)oc12	75.3*	-5.0
CN1CCc2cc3c(c4c2[C@H]1[C@H](O)c1ccccc1-4)OCO3	101.0*	·
CC(NC(=O)COC(=O)CCc1ccccc1)c1ccccc1 (stereo not drawn)	-16.0	-8.3
CCn1ncc(Br)c1C(=O)Nc1cc([N+](=O)[O-])ccc1C	4.5	43.0
O=[N+]([O-])c1ccc(C=Nc2ccc(Cl)c([N+](=O)[O-])c2)s1	·	-4.0
COCCn1c(=N)c(C(=O)NCCc2ccccc2)cc2c(=O)n3cccc(C)c3nc21	2.0	·

Assay outcomes (PubChem BioAssay)
